Laboratory results: PubChem BioAssay AID1159580 (chemical genetic matrix, 2015)
Screen size: about 5,500 compounds; about 2,000 (36%) were called active. Another 18% or so got no clear call; they are omitted. Cut-off read from the data, not from the text of the source: active = normalized growth mostly below about 0.91 (no sharp cut-off); inconclusive = no clear call, values can overlap the other calls; inactive = mostly above about 0.92. The list shows a part of the results.

Test: chemical genetic growth profiling, strain panel (AID 1159580);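 note: tested at 20 µM; growth read once vehicle control cultures reached saturation at 30 °C; 1 = growth at the plate median or of vehicle wells; lower values mean less growth of the strain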
Conditions: S. cerevisiae deletion strains, growth OD

Measured: normalized growth

CC(=O)OC1CC2C(C)(C)CCCC2(C)C2CCC3(C)C(c4ccoc4)OC(=O)C4OC43C12C (stereo not drawn)
inactive: locus YAL013W, strain DEP1, stronger effect = lower value 0.993 | locus YBR021W, strain FUR4, stronger effect = lower value 0.981 | locus YBR229C, strain ROT2, stronger effect = lower value 0.995 | locus YCL029C, strain bik1, stronger effect = lower value 1.02 | locus YDL035C, strain GPR1, stronger effect = lower value 0.975 | locus YDL074C, strain BRE1, stronger effect = lower value 0.988 | locus YDL101C, strain DUN1, stronger effect = lower value 1.02 | locus YDL134C, strain PPH21, stronger effect = lower value 0.987 | locus YDL185W, strain tfp1, stronger effect = lower value 1.03 | locus YDL192W, strain arf1, stronger effect = lower value 1.01 | locus YDR101C, strain arx1, stronger effect = lower value 1.02 | locus YDR150W, strain NUM1, stronger effect = lower value 1 | locus YDR162C, strain NBP2, stronger effect = lower value 0.979 | locus YDR318W, strain mcm21, stronger effect = lower value 1.01 | locus YDR388W, stronger effect = lower value 1.01 | locus YDR502C, strain sam2, stronger effect = lower value 0.999 | locus YEL061C, strain CIN8, stronger effect = lower value 1 | locus YER110C, stronger effect = lower value 1.02 | locus YER155C, strain BEM2, stronger effect = lower value 1 | locus YER167W, strain BCK2, stronger effect = lower value 1 | locus YGL078C, strain dbp3, stronger effect = lower value 1.01 | locus YGL086W, strain mad1, stronger effect = lower value 1 | locus YGL248W, strain PDE1, stronger effect = lower value 1 | locus YGR135W, strain pre9, stronger effect = lower value 1 | locus YGR252W, strain gcn5, stronger effect = lower value 0.914 | locus YHR030C, strain SLT2, stronger effect = lower value 1.01 | locus YHR079C, strain IRE1 (second series), stronger effect = lower value 1.01 | locus YHR094C, strain hxt1, stronger effect = lower value 1.01 | locus YHR129C, strain ARP1, stronger effect = lower value 1 | locus YHR200W, strain rpn10, stronger effect = lower value 1 | locus YIL066C, strain RNR3, stronger effect = lower value 1 | locus YIL073C, strain SPO22, stronger effect = lower value 1.02 | locus YIL125W, strain kgd1, stronger effect = lower value 1.01 | locus YIR030C, strain dcg1, stronger effect = lower value 1.01 | locus YJL095W, strain BCK1, stronger effect = lower value 0.991 | locus YJL134W, strain LCB3, stronger effect = lower value 1.01 | locus YJL168C, strain set2, stronger effect = lower value 1.01 | locus YJL187C, strain SWE1 (second series), stronger effect = lower value 0.999 | locus YJR043C, strain POL32, stronger effect = lower value 0.978 | locus YJR075W, strain HOC1, stronger effect = lower value 0.995 | locus YKL009W, strain mrt4, stronger effect = lower value 1 | locus YKL068W, stronger effect = lower value 1.01 | locus YKL085W, strain MDH1 (second series), stronger effect = lower value 1 | locus YKL085W, strain MDH1, stronger effect = lower value 1 | locus YKL190W, strain CNB1, stronger effect = lower value 1 | locus YKR001C, strain vps1, stronger effect = lower value 0.993 | locus YLR039C, strain RIC1, stronger effect = lower value 1.01 | locus YLR058C, strain SHM2, stronger effect = lower value 1.01 | locus YLR102C, strain apc9, stronger effect = lower value 1.01 | locus YLR262C, strain YPT6, stronger effect = lower value 1.03 | locus YLR268W, strain sec22, stronger effect = lower value 1.01 | locus YLR330W, strain CHS5, stronger effect = lower value 1.01 | locus YLR342W, strain FKS1 (second series), stronger effect = lower value 0.954 | locus YLR371W, strain rom2, stronger effect = lower value 1.02 | locus YLR418C, strain cdc73, stronger effect = lower value 1.01 | locus YML016C, strain PPZ1, stronger effect = lower value 1.01 | locus YML032C, strain rad52, stronger effect = lower value 1.01 | locus YML124C, strain tub3, stronger effect = lower value 1.02 | locus YMR078C, strain ctf18, stronger effect = lower value 1.02 | locus YMR223W, strain ubp8, stronger effect = lower value 1 | locus YMR263W, strain SAP30, stronger effect = lower value 1.01 | locus YMR307W, strain GAS1, stronger effect = lower value 0.854 | locus YNL067W, strain RPL9B, stronger effect = lower value 1.02 | locus YNL153C, strain GIM3, stronger effect = lower value 1 | locus YNL233W, strain BNI4, stronger effect = lower value 0.99 | locus YNL250W, strain rad50, stronger effect = lower value 1.01 | locus YNL271C, strain bni1, stronger effect = lower value 0.998 | locus YNL298W, strain CLA4, stronger effect = lower value 1.01 | locus YNL307C, strain MCK1, stronger effect = lower value 1.01 | locus YNR052C, strain pop2, stronger effect = lower value 1.01 | locus YOL012C, strain htz1 0.802 | locus YOL147C, strain pex11, stronger effect = lower value 1.01 | locus YOR061W, strain CKA2, stronger effect = lower value 1.01 | locus YOR069W, strain VPS5, stronger effect = lower value 1.01 | locus YOR136W, strain idh2, stronger effect = lower value 1.01 | locus YOR144C, strain elg1, stronger effect = lower value 1.01 | locus YOR184W, strain ser1, stronger effect = lower value 1.01 | locus YOR316C, strain cot1, stronger effect = lower value 1.01 | locus YPR119W, strain clb2, stronger effect = lower value 1.01 | locus YPR141C, strain kar3, stronger effect = lower value 1.02 | locus YPR163C, strain tif3, stronger effect = lower value 1.02 | locus YPR167C, strain met16, stronger effect = lower value 1.01 | strain wtn01, stronger effect = lower value 1
